According to PubChem BioAssay (NCI):
This is part of a sample that, as a whole, favours compounds with a hit. Of some 83,000 tested, about 20% had one in any assay.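 Results are percent growth after 48 hours of single-concentration exposure. 100 means growth as in untreated cells, lower positive values show inhibition; negative values down to -100 show cell death.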 Calls of active or inactive are those of the source. Rule for the calls: active = growth percent below 10; inactive = the rest.

Legend:
Experiment in all cases: NCI-60 one-dose screen, 48 h (100 = growth as untreated, 0 = no growth, -100 = all killed)
Conditions in all cases: 10 µM unless noted
[1] = system: T-47D breast
[2] = system: BT-549 breast
[3] = system: MDA-MB-435 melanoma
[4] = system: SW-620 colon
[5] = system: MCF7 breast
[6] = system: HCT-116 colon
[7] = system: HCC-2998 colon
[8] = system: KM12 colon

SMILES | growth [1] | growth [2] | growth [3] | growth [4] | growth [5] | growth [6] | growth [7] | growth [8]
CCOC(=O)C(O)C(O)(c1ccccc1)c1ccccc1 (configuration not stated) | 93.6% (inactive) | 103% (inactive) | 111% (inactive) | 109% (inactive) | 93.5% (inactive) | 105% (inactive) | 99.9% (inactive) | 101% (inactive)
O=C(NCCOCCOCCNc1cccc2c1C(=O)N(C1CCCNC1=O)C2=O)c1cc2c(o1)C(=O)c1ccccc1C2=O (configuration not stated) | 14.9% (inactive) | -94.7% (active) | -94.1% (active) | -6.93% (active) | -63.3% (active) | 0.0602% (active) | -56.2% (active) | -14.2% (active)
N#C/C(=C\c1ccc2c(c1)OCO2)n1nnc2ccccc21 | 26.2% (inactive) | 30.3% (inactive) | -69.1% (active) | 12% (inactive) | 10.3% (inactive) | 5.72% (active) | -9.93% (active) | -16.2% (active)
C[C@@H]1C(=O)N(C[C@@H](Cc2ccccc2)NC(=O)OCc2ccccc2)[C@]1(Cc1ccccc1)C(=O)OCc1ccccc1 | 22.3% (inactive) | 61.3% (inactive) | 48.3% (inactive) | 40.9% (inactive) | 27% (inactive) | 34.4% (inactive) | 72.8% (inactive) | 26% (inactive)
CNC(=O)c1cc(Oc2ccc3nc(NC(=O)Nc4cc(C(F)(F)F)cc(C(F)(F)F)c4)sc3c2)ccn1 | -39.6% (active) | -46.9% (active) | -13.6% (active) | -36.1% (active) | 0.0531% (active) | -56.1% (active) | 5.71% (active) | -14.7% (active)
CC(=O)c1sc(-c2ccccc2)cc1N | 83% (inactive) | 101% (inactive) | 94.1% (inactive) | 96.5% (inactive) | 97.7% (inactive) | 98.8% (inactive) | 99.4% (inactive) | 104% (inactive)
Cc1nc(-c2ccccc2)cc2c(O)c(C(=O)N/N=C/c3ccc(N(C)C)cc3)[nH]c(=O)c12 | 76.5% (inactive) | 103% (inactive) | 86.8% (inactive) | 75% (inactive) | 64.1% (inactive) | 57.6% (inactive) | 95.2% (inactive) | 82.3% (inactive)
CCOC(=O)c1ccc(-c2ccc3cc(OC)ccc3c2)nc1C | 91.6% (inactive) | 104% (inactive) | 94.3% (inactive) | 102% (inactive) | 93% (inactive) | 78.1% (inactive) | 101% (inactive) | 100% (inactive)
N#Cc1c(N)nc2c(nnn2-c2cccc(C(F)(F)F)c2)c1N | 48.1% (inactive) | 101% (inactive) | 108% (inactive) | 95.4% (inactive) | 60.1% (inactive) | 97.4% (inactive) | 102% (inactive) | 86.8% (inactive)
Cc1cc(=O)c2cc3nc(-c4cccnc4)oc3c(Br)c2o1 | 201% (inactive) | 103% (inactive) | 107% (inactive) | 99.5% (inactive) | 94.9% (inactive) | 99.9% (inactive) | 106% (inactive) | 109% (inactive)
COc1ccccc1NC(=O)Nc1ccc(-c2nc3ccccc3o2)cc1 | 68.1% (inactive) | 92.3% (inactive) | 104% (inactive) | 111% (inactive) | 99% (inactive) | 93.7% (inactive) | 106% (inactive) | 105% (inactive)
COc1cc2c(cc1OC)-c1ccc3cc4c(cc3c1N(CCCN(C)C)C2)OCO4 | 54.6% (inactive) | 41.2% (inactive) | 44% (inactive) | 25.2% (inactive) | 26% (inactive) | 9.53% (active) | 64.6% (inactive) | 38.4% (inactive)
Oc1[nH]c2ccccc2c1/C=c1/cc2c(c(-c3ccc(F)cc3)n1)=Nc1ccccc1-2 | -37.1% (active) | -31.3% (active) | -30.4% (active) | -10.6% (active) | -62.4% (active) | -61.3% (active) | -63.7% (active) | 14.6% (inactive)
Nc1ccc(-c2cc3c(Nc4ccc(OCc5cccc(F)c5)c(Cl)c4)ncnc3s2)cc1 | 15.4% (inactive) | 61.2% (inactive) | 43.8% (inactive) | 74.1% (inactive) | 26.2% (inactive) | 50.7% (inactive) | 38.6% (inactive) | 24% (inactive)
O=C(c1ccccc1)c1ccc(Cl)c([N+](=O)[O-])c1 | 71.5% (inactive) | 106% (inactive) | 89.5% (inactive) | 16.8% (inactive) | 91.3% (inactive) | 45.2% (inactive) | 88.4% (inactive) | 106% (inactive)
COc1ccc(/C=C2\C=C(c3ccccc3)N(CCc3ccccc3)C2=O)cc1OC | 8% (active) | 80.1% (inactive) | 36% (inactive) | 56% (inactive) | 34.4% (inactive) | 32.8% (inactive) | 73.3% (inactive) | 64% (inactive)
COc1ccc2c(c1)/C(=C\c1sc(=S)[nH]c1O)C(C(=O)O)=N2 | 94.3% (inactive) | 109% (inactive) | 100% (inactive) | 95.2% (inactive) | 97.7% (inactive) | 99.6% (inactive) | 103% (inactive) | 99.6% (inactive)
CCCCCCNc1cc(C)nc2ccc(OC)cc12 | 52.1% (inactive) | 75.5% (inactive) | 64.6% (inactive) | 68.7% (inactive) | 58.8% (inactive) | 28.5% (inactive) | 48.4% (inactive) | 66.3% (inactive)
CCNCCNc1cc(-c2cccc(C(F)(F)F)c2)c(C#N)c2nc3ccccc3n12 | -72.4% (active) | -64.6% (active) | -93.3% (active) | -67.3% (active) | -70% (active) | -93.9% (active) | -80.9% (active) | -75.6% (active)
Cc1cccc(-c2cc(O)c(C(=O)N3CCOCC3)s2)c1 | 18.9% (inactive) | 51.2% (inactive) | -50% (active) | 28% (inactive) | 19.5% (inactive) | 27.7% (inactive) | 63.2% (inactive) | 25.5% (inactive)
COc1cc(-c2ccc(N=Nc3c(O)c(C(=O)Nc4ccccc4OC)cc4ccccc34)c(OC)c2)ccc1N=Nc1c(O)c(C(=O)Nc2ccccc2OC)cc2ccccc12 | 103% (inactive) | 90.2% (inactive) | 99.9% (inactive) | 91.8% (inactive) | 91.1% (inactive) | 81.8% (inactive) | 97.7% (inactive) | 94.8% (inactive)
CNC=O | 98.3% (inactive) | 168% (inactive) | 96.9% (inactive) | 93.5% (inactive) | 99.3% (inactive) | 95.8% (inactive) | 174% (inactive) | 95.5% (inactive)
CCCCNCC(=O)Nc1ccc(C(=O)OCC)cc1 | 96.8% (inactive) | 92.5% (inactive) | 105% (inactive) | 105% (inactive) | 98.4% (inactive) | 86.4% (inactive) | 100% (inactive) | 103% (inactive)
C#CC[C@H](N)C(=O)O | 102% [20 µM] (inactive) | 106% [20 µM] (inactive) | 102% [20 µM] (inactive) | 103% [20 µM] (inactive) | 91.7% [20 µM] (inactive) | 96.3% [20 µM] (inactive) | 116% [20 µM] (inactive) | 105% [20 µM] (inactive)
O=C(/C=C/C12c3ccccc3C(c3ccccc31)C1C(=O)NC(=O)C12)c1ccc(Cl)cc1 (configuration not stated) | 39.9% (inactive) | 9.59% (active) | -19.4% (active) | -3.94% (active) | 10.6% (inactive) | -27.8% (active) | -67% (active) | -36.6% (active)
COc1ccc(-c2nc3ccccn3c2/C=C/C(=O)c2cc(OC)c(OC)c(OC)c2)cc1 | 26.6% (inactive) | 61.7% (inactive) | 38.6% (inactive) | 49.7% (inactive) | 18.8% (inactive) | 11.6% (inactive) | 61.1% (inactive) | 46.3% (inactive)
Cn1cc(-c2ccc3ncc(-c4ccc(CC(=O)Nc5cc(C(C)(C)C)nn5C)cc4)cc3c2)cn1 | -3.95% [30 µM] (active) | -2.02% [30 µM] (active) | 2.73% [30 µM] (active) | 22.2% [30 µM] (inactive) | 2.17% [30 µM] (active) | 20.4% [30 µM] (inactive) | 29.6% [30 µM] (inactive) | -40.1% [30 µM] (active)
CN(C)CCCCNc1ccc(NCCCCN(C)C)c2c1C(=O)c1c(O)ccc(O)c1C2=O | 97.1% (inactive) | 92% (inactive) | 92.7% (inactive) | -72.6% (active) | -81.6% (active) | -66.7% (active) | -86% (active) | -89.3% (active)
O=C1Nc2ccccc2/C1=N/N=C/c1c[nH]c2ccccc12 | 61% (inactive) | 92.7% (inactive) | 73.8% (inactive) | 71.5% (inactive) | 72.5% (inactive) | 72.4% (inactive) | 101% (inactive) | 28.5% (inactive)
